# Results: PubChem BioAssay (NCATS)
# Results filed as inconclusive are left out. Where a call stands in place of a potency, no number is given. Calls of active or inactive are those of the source. Calls come from the whole dose curve; as a rule, active = well fitted inhibition curve with a large enough effect; inconclusive = small, poorly fitted or top-dose-only effect; inactive = flat fitted curve, though single readings scatter.
# Test system: CP203
# Assay: qHTS profiling for inhibitors of Plasmodium falciparum proliferation (AID 504749); note: nearly all actives have a fitted effect of over 60% in size
# Conditions: P. falciparum in erythrocytes, SYBR Green DNA, 72 h; series mostly up to 28.7 µM
# Description: NIH National Institute of Allergy and Infectious Diseases [NIAID] NIH Chemical Genomics Center [NCGC] MLPCN Grant: None Assay Provider: Xinzhuan Su, NIAID NCGC Assay Overview: Plasmodium falciparum is a virulent malarial parasite that kills 1-2 million people worldwide each year. Transmitted by mosquitoes, the sporozoite form of the parasite enters the blood stream to infect hepatocytes, where they become merozoites that infect red blood cells (erythrocytes). Within erythrocytes, merozoites begin a […] cycle of growth and division, after which the parasite is released to infect new red blood cells. Gametocytes, which form within erythrocytes as well, circulate in the bloodstream and are ingested by the mosquito, thereby completing the life cycle. To profile malarial isolates for differential chemical responses and to identify inhibitors of malarial growth, an assay that measures P. falciparum growth and replication within erythrocytes was employed. This assay uses a DNA binding fluorescent dye (SYBR Green) to detect parasite DNA following cell lysis. Because mature erythrocytes lack DNA, only Plasmodium-derived DNA is detected.
# NCGC Assay Protocol Summary: The SYBR Green viability assay was adapted from a method described previously (Plouffe et al., 2008). For screening 3 ul culture medium was dispensed into 1536 well black clear bottom plates (Aurora Biotechnologies) using a Multidrop Combi (Thermo Fisher Scientific Inc.), 23 nL compounds in DMSO were added by a pin tool (Kalypsys), and 5 ul of erythrocytes infected with P. falciparum (0.3% parasitemia, 2.5% hematocrit final concentration) were added. The plates were incubated at 37 C in a humidified incubator in 5% CO2 for 72 h, and 2 ul lysis buffer (20 mM Tris HCl, 10 mM EDTA, 0.16% saponin, 1.6% triton X, 10X SYBR Green I supplied as 10,000X […] by Invitrogen) was added to each well. The plates were mixed for 25 sec with gentle shaking and incubated overnight at room temperature in the dark. The following morning, fluorescence intensity at 485(14) nm excitation and 535(25) nm emission wavelengths was measured on an EnVision (Perkin Elmer) plate reader. Plate reads were normalized relative to the control inhibitor (0.29 uM artemisinin) and vehicle (DMSO) wells present on each plate and then corrected by an algorithm using vehicle-only control plates at the beginning and end of the compound plate stack.
# Potency is the fitted concentration of half-maximal effect.
row,Compound,Potency
1,CCC1(C)CC(=O)NC(=O)C1,inactive
2,CCC1C(C)=NN=C(c2ccc(OC)c(OC)c2)c2cc(OC)c(OC)cc21 (stereo not given),inactive
3,c1csc(C2(N3CCCCC3)CCCCC2)c1,inactive
4,CN1C2CCC1CC(OC(c1ccccc1)c1ccc(Cl)cc1)C2 (stereo not given),12 µM (active)
5,COCC(C)N(C(=O)CCl)c1c(C)csc1C (stereo not given),inactive
6,CC(Cc1ccccc1)NC=O (stereo not given),inactive
7,CCC1(c2ccccc2)C(=O)NC(=O)NC1=O,inactive
8,CNC1(c2ccccc2Cl)CCCCC1=O (stereo not given),inactive
9,CC(N)Cc1ccc(O)cc1 (stereo not given),inactive
10,O[C@H]1[C@H]2[C@H](O)CCCN2C[C@H]1O,inactive
11,CCCCNCC(O)c1ccc(O)cc1 (stereo not given),inactive
12,C[C@]12CCC(=O)C[C@@H]1CC[C@@H]1[C@@H]2CC[C@]2(C)[C@@H](O)CC[C@@H]12,inactive
13,COc1ccc(OC)c(C(O)C(C)N)c1 (stereo not given),inactive
14,CNC(C)C(O)c1ccc(O)cc1 (stereo not given),inactive
15,CC[N+](C)(CC)CCOC(=O)C(O)(c1ccccc1)c1ccccc1,inactive
16,O=C/C=C/c1ccccc1,inactive
17,[Cl-].[Cl-].[Hg+2],inactive
18,CCC1(c2ccccc2)C(=O)NC(=O)N(C(=O)c2ccccc2)C1=O (stereo not given),inactive
19,O=C(NCNC(=O)NC1C(=O)NC(=O)N1CO)NC1C(=O)NC(=O)N1CO (stereo not given),inactive
20,CC(C)(O)C1C2OC(=O)C1C1(O)CC3OC34C(=O)OC2C14C (stereo not given),inactive

row,Compound,Potency
1,COc1ccc2c3c1O[C@H]1C(=O)CC[C@H]4[C@@H](C2)N(C)CC[C@]314,inactive
2,O=P(O)(O)C(Cl)(Cl)P(=O)(O)O,inactive
3,S=C(S)N1CCNCC1,inactive
4,Clc1ccccc1Cl,inactive
5,CCC(C)(S(=O)(=O)CC)S(=O)(=O)CC,inactive
6,C/C(=C\c1csc(C)n1)[C@@H]1C[C@@H]2O[C@]2(C)CCC[C@H](C)[C@H](O)[C@@H](C)C(=O)C(C)(C)[C@@H](O)CC(=O)O1,0.0024 µM (active)
7,CCC1(c2ccccc2)C(=O)NC(=O)N(C)C1=O (stereo not given),inactive
8,[O]=[Cr](=[O])([OH])[O][Cr](=[O])(=[O])[OH],inactive
9,CN1c2ccccc2C(NCCCCCCC(=O)O)c2ccc(Cl)cc2S1(=O)=O (stereo not given),inactive
10,ClCC1CO1 (stereo not given),inactive
11,FC(F)OC(F)(F)C(F)Cl (stereo not given),inactive
12,O=c1[nH]c(=O)n(Cl)c(=O)n1Cl,inactive
13,O=[N+]([O-])c1ccccc1,inactive
14,CCCCCl,inactive
15,C=CCN(C1=NCCN1)c1c(Cl)cccc1Cl,inactive
16,O=[N+]([O-])c1cc(I)c(O)c(I)c1,inactive
17,CNC(=O)OCC[N+](C)(C)C,inactive
18,NCC(O)c1cccc(O)c1 (stereo not given),inactive
19,ClC(Cl)(Cl)Cl,inactive
20,C[N+]1(C)CCCCC1COC(=O)C(O)(c1ccccc1)c1ccccc1 (stereo not given),inactive
